Rows were chosen to be rich in hits. Some 2.4% of all compounds tested hit in one or more screens of this group.
Anthrax LT inh – inhibitors of anthrax lethal toxin internalization | Cells, anthrax lethal toxin internalization, FRET ratio (460/530) | Potency, µM (top dose mostly 40 µM), without a hit: at the highest dose activity change, negative = inhibition, most hits filed as inhibitors | actives 0.67% (n = 70,000) | AID 912; further: on the % scale 0 is the no-effect control and ±100 the full control effect; nearly all actives have a fitted effect of over 50% in size
AmpC nodet inh – inhibitors of E. coli AmpC beta-lactamase without detergent. AID 585. P00811. Potency, µM (highest dose often 28.7 µM), without a hit: at the top dose activity change, negative = inhibition. AmpC nitrocefin hydrolysis, absorbance 480 nm, no detergent. actives 1.8% (n = 71,000); further: % of control where 0% means no effect
Target sequence (P00811 whole entry, looked up): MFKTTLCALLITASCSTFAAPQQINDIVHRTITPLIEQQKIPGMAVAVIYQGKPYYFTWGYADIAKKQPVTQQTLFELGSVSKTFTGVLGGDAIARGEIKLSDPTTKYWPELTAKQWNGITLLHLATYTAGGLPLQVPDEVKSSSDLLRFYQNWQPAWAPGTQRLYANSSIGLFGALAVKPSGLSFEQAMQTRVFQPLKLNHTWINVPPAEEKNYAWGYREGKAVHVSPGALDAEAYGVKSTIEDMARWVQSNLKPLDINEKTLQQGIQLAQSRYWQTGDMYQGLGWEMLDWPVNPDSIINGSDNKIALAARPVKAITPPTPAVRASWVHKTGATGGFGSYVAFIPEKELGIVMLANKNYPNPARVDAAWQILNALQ
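AmpC, 20 mM phosphate pH 7.0; 15 min cpd preinc, RT; start with nitrocefin (800 uM stock); A480 kinetic read, 20 s intervals, 4 min. No-enzyme wells = negative control.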
SmPrx2 inh – inhibitors of Schistosoma mansoni peroxiredoxin 2; S. mansoni Prx2 activity coupled to TGR/GSH (TGR is thioredoxin glutathione reductase), NADPH fluorescence loss, qHTS; Potency, µM; actives 0.07% (n = 65,000); AID 448
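Prx2 activity was followed as the loss of NADPH fluorescence (ex 365/em 450 nm), read every 30 sec for 8 min after H2O2 start. The enzyme mix (50 nM Prx2, 25 nM TGR, GSH, NADPH; pH 7.4 phosphate buffer) was incubated with compound for 15 min at room temperature first.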
AmpC det inh – inhibitors of E. coli AmpC beta-lactamase with detergent; P00811; purified AmpC, nitrocefin hydrolysis with detergent; Potency, µM (series often up to 28.7 µM), without a hit: at the highest dose activity change, negative = inhibition; actives 0.09% (n = 71,000); active means well fitted curve in the direction sought with a large enough effect; inconclusive means small, poorly fitted or top-dose-only effect; further: on the % scale 0 is the no-effect control and ±100 the full control effect
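E. coli AmpC (5.3 nM) in 20 mM phosphate pH 7.0 with 0.01% Triton X-100, preincubated 15 min RT with compound; nitrocefin (2 uL of 800 uM stock) hydrolysis followed by 480 nm absorbance every 20 s over 4 min.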
* hit, by the source's call; u = inconclusive; x = no result given; [ ] = remark or other dose. Unless noted, the call rests on the fitted dose curve. Potency means the concentration at half of the fitted maximal effect.

SMILES | Anthrax LT inh | AmpC nodet inh | SmPrx2 inh | AmpC det inh
CCCCNc1cc(=O)n(C)c(=O)[nH]1 | 6% | 4µM*[single pt active] | >57 | 11%
N[C@H](Cc1ccc(F)cc1)C(=O)O | 0% | 1% | >57 | -6%
O=C(c1cc(C(F)(F)F)cc(C(F)(F)F)c1)N1CCC2(CC1)CN(Cc1ccncc1)C2 | u | 74% | >57 | -3%
COc1ccc(CNc2ccnc(-c3c(C)noc3C)n2)c(OC)c1 | 4% | 30% | >57 | 3%
Cc1ccc(C)c(-n2c(Cc3cc(=O)[nH]c(=O)[nH]3)nnc2SC(C)C)c1 | -5% | 4µM*[single pt active] | >57 | 13%
CCc1ccc(NC2=NCC(=O)N2Cc2ccc3c(c2)OCO3)cc1 | 10µM* | 44% | >57 | 0%
CC1CC(C)CN(CCCNC(=O)CC2Oc3ccccc3NC2=O)C1 (stereo unspecified) | -9% | 4µM*[single pt active] | >57 | 11%
COc1cc2c(=O)n(-c3ccc(C)cc3)c(=O)n(CC(=O)c3ccc4c(c3)OCO4)c2cc1OC | 5% | 119% | >57 | -4%
CCN(CC)CCCCn1c(-c2ccccc2)nc2c(NC3CCCCC3)nc(C)nc21 | -24% | 106% | x | 13%
O=C(O)c1ccccc1C(=O)Nc1cc2c(cc1Br)-c1ccccc1C2=O | u | -21%[5.75 µM] | >57 | -5%[5.75 µM]
FC(F)(F)c1ccccc1-c1cc(NCc2cccnc2)ncn1 | u | 16% | >57 | 9%
CC1CCCN(c2nc3c(c(=O)[nH]c(=O)n3C)n2CCCc2ccccc2)C1 (stereo unspecified) | u | 16µM*[single pt active] | >57 | 3%
COc1cccc(Cn2nnc(C(=O)NCc3ccccc3Cl)c2N)c1 | u | 4µM*[single pt active] | x | 11%
COc1cccc(CNC(=O)Nc2cccs2)c1 | u | 13µM* | >57 | -1%
O=C1C(SCCO)=C(SCCO)C(=O)c2ccccc21 | 4µM* | 10% | >57 | 10%
CCCCCCC1=Cc2cc(OC)c(OC)cc2C(C(C(C)=O)C(=O)OCC)O1 (stereo unspecified) | -19%[8 µM] | x | x | x
CCc1ccccc1N1CSC2=C(C#N)C(c3ccccc3F)CC(=O)N2C1 (stereo unspecified) | -1% | 13µM*[single pt active] | x | 2%
COc1ccc(NC(=O)Cn2nc(C(F)(F)F)c3c2CCCC3)c(OC)c1 | 13µM* | 52% | >57 | -7%
O=C(c1cnccn1)N1CCC2(CC1)CCN(c1cccc(-c3ccccc3)c1)CC2 | -12% | 150% | >57 | -7%
Cc1ccc(NC(=O)CC2Oc3ccccc3NC2=O)c(C)c1 (stereo unspecified) | 0% | 4µM*[single pt active] | >57 | 13%
COc1ccc(C2CC(c3cccc(C)c3)n3ncnc3N2)cc1 (stereo unspecified) | -2% | 4µM*[single pt active] | >57 | 15%
CC(C)n1cc2c3c(cccc31)[C@@H]1C[C@H](C(=O)O[C@@H](C)[C@H](C)O)CN(C)[C@H]1C2 | u | 109% | >57 | -2%
CCCNC(=O)C(Cc1ccccc1)NS(=O)(=O)c1ccc2c(c1)CCC(=O)N2 (stereo unspecified) | -14% | 4µM*[single pt active] | >57 | 13%
CCOC(=O)N1CCC(NC(=O)c2ccc3snnc3c2)CC1 | 1% | 4µM*[single pt active] | >57 | 14%
CCN1CCN(C(=O)C2CC(c3ccc(F)cc3)=NO2)CC1 (stereo unspecified) | -7% | 4µM*[single pt active] | >57 | 13%
SMILES | Anthrax LT inh | AmpC nodet inh | SmPrx2 inh | AmpC det inh
CC(=O)NCCc1c[nH]c2ccccc12 | -1% | -2% | >57 | -1%
COc1ccccc1CN1CCCC2(CCNCC2)C1 | u | -2% | >57 | -3%
O=S(=O)(c1ccc(S(=O)(=O)N2CCN3CCCC3C2)cc1)N1CCCC1 (stereo unspecified) | 5% | 16% | >57 | 3%
O=C(Cn1nc(Cc2cccnc2)c2ccccc2c1=O)Nc1ccc2c(c1)OCO2 | -17% | 4µM*[single pt active] | >57 | 14%
Oc1c(Cl)cc(Cl)cc1Sc1cc(Cl)cc(Cl)c1O | 3.2µM* | u | x | 6%
Cn1c(C(=O)N2CCN(c3ccc(Cl)cc3)CC2)cc2c(=O)n(C)c3ccccc3c21 | -25% | 4µM*[single pt active] | >57 | 10%
COC(=O)c1ccc2c(c1)NC(=O)C1CCCN21 (stereo unspecified) | u | 4µM*[single pt active] | >57 | 27%
COc1cccc(Nc2cc(C)nc3ccccc23)c1 | -11% | 3% | >57 | 0%
CN(C)CCNc1oc(-c2ccccc2F)nc1C#N | -8% | 4µM*[single pt active] | >57 | 13%
Nc1nc(Cl)cc(NCCO)n1 | 0%[8 µM] | -6%[5.75 µM] | >57 | -4%[5.75 µM]
O=C(COC(=O)C1CCN(S(=O)(=O)c2cccs2)CC1)c1ccc2c(c1)OCCO2 | 0% | -17% | >57 | -3%
O=S(=O)(c1ccccc1)N1CCC2(CCCN(c3ccccc3)C2)CC1 | u | 4% | >57 | 1%
COc1ccc(-c2nc(CS(=O)CC(=O)NCc3ccc4c(c3)OCO4)c(C)o2)cc1 (stereo unspecified) | -5% | 96% | >57 | 14%
Cc1ccccc1NS(=O)(=O)c1ccc(C2CNC(=O)C2)cc1 (stereo unspecified) | 9% | 0% | >57 | 18%
Cc1cc(C(=O)CSc2nc3ccccc3n2CCC#N)c(C)n1Cc1cccs1 | -26% | 16µM* | >57 | -1%
CC1CCCC(C)N1c1nnc(N)s1 (stereo unspecified) | -6% | 4µM*[single pt active] | >57 | 12%
COCCNc1nc(-c2ccccc2OC)nc2ccccc12 | 7% | 6% | >57 | 11%
O=C(Nc1ccc(Cc2ccncc2)cc1)c1ccc(Br)o1 | -15% | 3% | >57 | -4%
CCOC(=O)CC(SP(=O)(OC)OC)C(=O)OCC (stereo unspecified) | 26% | 0% | x | 22%
O=C(CCCCn1c(=O)[nH]c2ccccc2c1=O)NC1CCN(Cc2ccccc2)CC1 | -14% | 3.2µM*[single pt active] | >57 | 15%
CCOC(=O)c1ccc(NC(=O)C2CCN(S(=O)(=O)c3ccccc3)CC2)cc1 | 4µM* | 6% | >57 | 10%
COc1ccc2c3c(ccc2c1)N[C@H](C(=O)O)CC3 | 4%[8 µM] | 10%[5.75 µM] | >57 | -2%[5.75 µM]
C[C@@H]1CC2(OC(O)[C@]3(C)O[C@H]23)O[C@H]2C[C@@]3(C)[C@@H]4CC[C@H]5C(C)(C)C(O[C@@H]6OC[C@@H](O)[C@H](O)[C@H]6O)CC[C@@]56C[C@@]46CC[C@]3(C)[C@@H]12 (stereo partly specified) | u | 125% | x | 10%
CO[C@@H]1COC(=O)[C@@H](CCSC)NC(=O)C/C=C\[C@@H](C)COC(=O)CCC[C@H]1C | -7%[1.6 µM] | x | x | x
COC(=O)C1=C(C)NC2=C(C(=O)CC(C)(C)C2)C1c1cccc(C)n1 (stereo unspecified) | 28% | 0% | >57 | 11%

From PubChem
